These results are taken from PubChem BioAssay (NCATS).

Values joined by “and” are separate entries in the source; they are usually repeats but may differ in a detail not shown here. Identical values can stand only once. Values without a mark were called inactive. Inconclusive results are not listed. Active and inactive are the calls of the source. Unless noted, calls follow the shape of the dose curve; as a rule, active = well fitted curve in the direction sought with a large enough effect; inconclusive = small, poorly fitted or top-dose-only effect, or another doubt; inactive = no such curve, though single readings can be large; an effect the other way counts as inactive or inconclusive.

One test relates to Tov-21-G. The experiment in a line: Primary qHTS to identify gynecologic anti-cancer compounds using libraries of approved drugs and bioactive compounds (AID 1345084). Also: % is scaled to controls: 0 for no effect and ±100 for the full control effect; nearly all actives have a fitted effect of over 55% in size. The note with it: Gynecologic cancer cell panel viability, ATPlite luminescence, 48 h; series mostly up to 57.5 µM. Summed up:
(§1)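 Five-concentration response, 48 h; readout is ATP-driven luciferase luminescence.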
Background: Quantitative high-throughput screening tests each substance at several concentrations.

For another test, the system named is Tov112D. The test is described as above. The conditions noted are these: Gynecologic cancer cell panel viability, ATPlite luminescence, 48 h; series mostly up to 57.5 µM. An outline of the steps: as §1
Test [1] can be described thus: Drug repurposing screens with cells derived from glioblastoma tumor samples (AID 1345199). Also: nearly all actives have a fitted effect of over 40% in size. Also: potency is read from the fitted curve at half-maximal effect. As to activity, negative = cell killing: % is scaled to controls: 0 for no effect and ±100 for the full control effect. The note with it: GBM patient neurospheres viability, ATP luminescence, 48 h. Summed up: (§2)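 Four patient lines of CD133+ GBM neurospheres were screened at several concentrations; hits were retested in those lines plus three slower-growing GBM lines, using 48-hour treatment and ATP-based viability.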

For another test, the system named is astro. The test is described as above. The note with it: viability, ATP luminescence, 48 h; series mostly up to 45.9 µM. An outline of the steps: as §2
The subject of another test is SKOV3. The experiment in a line: Primary qHTS to identify gynecologic anti-cancer compounds using libraries of approved drugs and bioactive compounds (AID 1345084). Also: % is scaled to controls: 0 for no effect and ±100 for the full control effect; nearly all actives have a fitted effect of over 55% in size. The note with it: Gynecologic cancer cell panel viability, ATPlite luminescence, 48 h; series mostly up to 57.5 µM. Summed up:
as §1

Test [2] deals with Nuclear receptor subfamily 1 group I member 2 (Rattus norvegicus) (UniProt Q9R1A7). Put plainly: qHTS assay for small molecule activators of the rat pregnane X receptor (rPXR) signaling pathway (AID 651751; call rule not given here; also: 0% is about no effect). The conditions noted are these: rPXR reporter cells, luciferase (One-Glo), 24 h.
Test [3] is described as follows: qHTS assay for small molecule activators of the human pregnane X receptor (PXR) signaling pathway (AID 720659; call rule not given here; also: 0% is about no effect).
[4] abbreviates: at 45.9 µM (top of the series), tumour line B.
The mark [5] stands for this setting: at 45.9 µM (top of the series), tumour line D.
Where [6] appears, read: at 46.1 µM (top of the series), tumour line C.
Where [7] appears, read: at 46 µM (top of the series), tumour line A.
Where [8] appears, read: at 20 µM (top of the series), tumour line C.
Setting [9] is: at 21.2 µM (top of the series), tumour line B.
Where [10] appears, read: at 21.2 µM (top of the series), tumour line D.
Where [11] appears, read: at 21.3 µM (top of the series), tumour line A.

Sequence of Nuclear receptor subfamily 1 group I member 2 (Rattus norvegicus) (Q9R1A7 whole entry, looked up): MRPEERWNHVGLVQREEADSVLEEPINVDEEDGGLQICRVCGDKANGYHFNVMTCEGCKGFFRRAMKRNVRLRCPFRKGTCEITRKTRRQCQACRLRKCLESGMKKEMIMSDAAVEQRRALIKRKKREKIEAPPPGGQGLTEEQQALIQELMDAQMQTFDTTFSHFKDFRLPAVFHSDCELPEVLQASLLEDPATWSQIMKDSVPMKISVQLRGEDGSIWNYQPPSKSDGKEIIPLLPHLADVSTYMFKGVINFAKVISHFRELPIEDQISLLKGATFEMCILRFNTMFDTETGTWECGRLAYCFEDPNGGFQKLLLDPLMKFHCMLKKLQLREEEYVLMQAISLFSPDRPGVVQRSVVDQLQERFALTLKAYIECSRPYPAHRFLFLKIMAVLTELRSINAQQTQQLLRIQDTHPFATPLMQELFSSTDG

On to `CC[C@]12CCCN3CCc4c(n(c5ccccc45)[C@@](O)(C(=O)OC)C1)[C@@H]32`, for which the molecule was classed as inactive in the test on Tov-21-G, in the test on Tov112D and with astro. The activity, negative = cell killing was -12.1% in test [1] (setting [4]), 5.83% in test [1] (setting [5]) and -21.5% in test [1] (setting [6]). In addition, the Potency in test [1] (tumour line A) was 17.8 µM (active).
Turning to `CC(C)NC[C@@H](O)COc1ccc(CC(N)=O)cc1`, the result in the test with Tov-21-G, in the test on Tov112D and with astro was inactive. Moreover, the activity, negative = cell killing in test [1] (setting [4]) is -18.7%; in test [1] (setting [5]), 5.31%; in test [1] (setting [7]), 1.1%; in test [1] (setting [6]), -9.77%.
For the molecule `CCCCCOC(=O)Nc1nc(=O)n([C@@H]2O[C@H](C)[C@@H](O)[C@H]2O)cc1F`, the result in the test with Tov-21-G, in the test on Tov112D and with astro was inactive. Moreover, the activity, negative = cell killing is 3.4% in test [1] (setting [4]), -3.99% in test [1] (setting [5]), -16.9% in test [1] (setting [7]) and 7.27% in test [1] (setting [6]).
With `C=CCN1C[C@H](C(=O)N(CCCN(C)C)C(=O)NCC)C[C@@H]2c3cccc4[nH]cc(c34)C[C@H]21`, the call in the test on SKOV3, with Tov-21-G, in the test on Tov112D and in the test with astro was inactive. For the same molecule, in test [1] (setting [4]), the activity, negative = cell killing is -13.1%.
As to `CCOc1ccccc1O[C@H](c1ccccc1)[C@H]1CNCCO1`, the call with Tov-21-G, in the test with Tov112D and with astro was inactive. The activity, negative = cell killing in test [1] (setting [4]) was -15.3%; in test [1] (setting [6]) it was 11.5%. Moreover, the Potency in test [1] (tumour line A) was 12.6 µM (active).
`COC(=O)c1ccccc1C(=O)c1ccc(OCCN2CCCCC2)cc1`: the result with Tov-21-G and with Tov112D was inactive. For the same molecule, in test [1] (setting [4]), the activity, negative = cell killing is -26.9%. In addition, the values for the Potency in test [1] (tumour line A), in test [1] (tumour line C) and in test [1] (tumour line D) were 7.08 µM (active), 20.6 µM (active) and 12.6 µM (active), respectively.
Turning to `NS(=O)(=O)c1cc(-c2nn[nH]n2)c(NCc2cccs2)cc1Cl`, the molecule was classed as inactive with Tov-21-G, in the test with Tov112D and in the test on astro. Also, the activity, negative = cell killing in test [1] (setting [4]) was 0.416%; in test [1] (setting [5]) it was -1.64%; in test [1] (setting [6]), -29.2%.
In the case of `CC(=O)OCC(=O)[C@@]1(O)CC[C@H]2[C@@H]3CCC4=CC(=O)C=C[C@]4(C)[C@@]3(F)[C@@H](O)C[C@@]21C`, the result in the test with Tov-21-G and in the test on Tov112D was inactive. The activity, negative = cell killing in test [1] (setting [8]) was 11.3%; in test [1] (setting [9]), 1.05%; in test [1] (setting [10]), -1.44%; in test [1] (setting [11]) it was -7.16%.
As to `CC(=O)Nc1ccc(OCCOCCOc2ccc(NC(C)=O)cc2)cc1`, the outcome in the test on Tov-21-G and with Tov112D was inactive. The activity, negative = cell killing in test [1] (setting [4]) is -5.83%; in test [1] (setting [6]), -16.3%.
Regarding `CN1CCN(C(=O)C2CCCCC2)CC1`, the outcome in the test on Tov-21-G, with Tov112D and with astro was inactive. The activity, negative = cell killing is -7.62% in test [1] (setting [4]), -7.41% in test [1] (setting [5]) and -23.1% in test [1] (setting [6]).
On to `Nc1ccc(S(=O)(=O)c2ccc(N)cc2)cc1`, for which the result (in the test with Tov-21-G; in the test with Tov112D; in test [3]) was inactive. The activity, negative = cell killing is -14.4% in test [1] (setting [4]), 8.15% in test [1] (setting [5]), -30% in test [1] (setting [7]) and -8.46% in test [1] (setting [6]). Further, the max response in test [2] is -2.07% and 2.17%.
For the molecule `Cc1ccsc1/C=C/C1=NCCCN1C`, the outcome in the test with Tov-21-G, with Tov112D and in the test on astro was inactive. Also, the activity, negative = cell killing in test [1] (setting [8]) is -9.86%; in test [1] (setting [9]), -2.99%; in test [1] (setting [10]) it was -7.19%; in test [1] (setting [11]) it was -22.2%.
As for `NC(=O)N[C@@H](CCC(=O)O)C(=O)O`, the molecule was classed as inactive in the test on SKOV3 and in the test on astro. For the same molecule, the activity, negative = cell killing was -6.35% in test [1] (setting [4]), -8.74% in test [1] (setting [5]), -22.8% in test [1] (setting [7]) and -19.7% in test [1] (setting [6]).
On to `CC1CCc2cc(F)cc3c(=O)c(C(=O)O)cn1c23` (stereo not given), for which the molecule was classed as inactive in the test on Tov-21-G, with Tov112D and in the test with astro. In addition, the activity, negative = cell killing in test [1] (setting [4]) is -0.458%; in test [1] (setting [5]), -19%; in test [1] (setting [7]), -20.5%; in test [1] (setting [6]) it was -25.6%.
On to `O=C(O)Cn1c(C(=O)Nc2nc(-c3ccccc3Cl)cs2)cc2ccccc21`, for which the outcome in the test on Tov-21-G and with Tov112D was inactive. Further, the figures for the activity, negative = cell killing in test [1] (setting [4]), in test [1] (setting [5]) and in test [1] (setting [7]) were -16.8%, -18.1% and -41.5%, respectively.
Consider `COC(=O)c1cccnc1`, for which the outcome in the test with Tov-21-G, in the test on Tov112D and in the test on astro was inactive. In addition, the activity, negative = cell killing in test [1] (setting [4]) was -7.13%; in test [1] (setting [5]), -4.81%; in test [1] (setting [7]), -28.2%; in test [1] (setting [6]), 40.1%.
Regarding `CCN1CC(CCN2CCOCC2)C(c2ccccc2)(c2ccccc2)C1=O` (stereo not given), the call in the test with Tov-21-G, with Tov112D and with astro was inactive. The activity, negative = cell killing in test [1] (setting [4]) was -13.3%; in test [1] (setting [5]), -11.4%; in test [1] (setting [6]), -23.7%.
Take `COc1cc(C(=O)NCCCCCC(=O)O)cc(OC)c1OC`: the molecule was classed as inactive in the test with Tov-21-G, with Tov112D and in the test on astro. In addition, the activity, negative = cell killing in test [1] (setting [4]) is -7.31%; in test [1] (setting [5]), -8.75%; in test [1] (setting [7]), -18.3%; in test [1] (setting [6]) it was -40.8%.
With `Cc1cccc(C(=O)O)c1O`, the call in the test with SKOV3, with Tov112D and with astro was inactive. Moreover, the activity, negative = cell killing is -1.64% in test [1] (setting [4]), -5.93% in test [1] (setting [5]), -19.5% in test [1] (setting [7]) and -18.8% in test [1] (setting [6]).
